Bioassay records (PubChem BioAssay)
Sampled rows, rich in hits. Any-hit rate of the full collection: about 3%.
CHT allo act: allosterically activates the human high affinity choline transporter; hit rate 0.49% among 310,000; CHT-expressing cells, membrane potential dye, choline EC20; stronger effect = higher value; LV-AA mutant CHT in HEK293 cells; AID 488977; Q9GZV3; B-score at 10 µM;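 active = initial fluorescence not abnormally high and integrated response B-score, plate-corrected, over 3 SD above library mean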
Target sequence (Q9GZV3 whole entry, looked up): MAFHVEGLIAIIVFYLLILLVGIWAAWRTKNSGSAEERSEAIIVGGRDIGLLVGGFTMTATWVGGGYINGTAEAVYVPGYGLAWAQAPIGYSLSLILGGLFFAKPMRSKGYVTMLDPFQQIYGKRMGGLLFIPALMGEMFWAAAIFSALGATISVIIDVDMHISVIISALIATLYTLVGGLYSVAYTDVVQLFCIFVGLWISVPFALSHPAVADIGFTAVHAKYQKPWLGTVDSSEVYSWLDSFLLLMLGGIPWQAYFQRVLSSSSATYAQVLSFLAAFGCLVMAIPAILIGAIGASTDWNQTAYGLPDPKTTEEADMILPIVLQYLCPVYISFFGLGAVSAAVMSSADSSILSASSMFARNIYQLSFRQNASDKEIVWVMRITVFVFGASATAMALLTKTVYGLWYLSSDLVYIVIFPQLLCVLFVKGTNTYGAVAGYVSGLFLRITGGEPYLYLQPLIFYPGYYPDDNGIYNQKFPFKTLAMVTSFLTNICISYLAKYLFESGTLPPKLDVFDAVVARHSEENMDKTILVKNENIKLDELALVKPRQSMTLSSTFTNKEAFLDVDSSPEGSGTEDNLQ
NALP1 inh: NALP1 inhibition | S. cerevisiae NALP1/ASC/caspase-1 growth, X-gal OD620, 72 h | inhibition, % at 10 µM | hit rate 0.61% among 280,000 | AID 2071; in the data active = inhibition mostly above about 24%, no sharp cut-off; inactive = mostly below about 32%
A1 inh: inhibitors of the anti-apoptotic protein A1, read as caspase activation; MEF A1-2A-BIM cells, Caspase-Glo 3/7 luminescence, 3 h; percent of clofoctol response, vehicle zero; caspase activation, % (concentration not given with the values); hit rate 0.066% among 330,000; AID 2462;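 active = over half of replicate activation scores above 10%, or exactly half above 10 with the replicate mean above 10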
Mot1-301 SUMO: blocks SUMOylation pathway, rescuing yeast Mot1-301 growth | hit rate 1% among 320,000 | AID 2716 | growth rescue, % at 18.8 µM | S. cerevisiae Mot1-301 growth rescue, ATP luminescence, 38.5C; percent above DMSO median, 100 means doubled;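 active = every valid replicate shows activation above 250% relative to neutral control wells; inactive = the rest, any valid replicate at or below 250%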;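 also: OY570 slx delta 5 strain wells were the positive control but not used for scaling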
CHT inh: inhibitors of human choline transporter CHT; Q9GZV3; CHT-expressing cells, membrane potential dye, choline response; stronger effect = lower value; B-score at 10 µM; hit rate 0.86% among 310,000;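 active = B-score over 3 SD under the library average, and starting fluorescence ratio not unusually high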;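 also: choline stimulus applied at its EC90 after an EC20 pre-addition; B-score computed on integrated fluorescence ratio after choline addition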
NALP3 yeast inh: inhibitors of NALP3 inflammasome in yeast | Yeast reconstituted NLRP3/ASC/caspase-1, beta-gal luminescence, 24 h | inhibition, % at 10 µM | hit rate 0.39% among 330,000 | AID 2825;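 active = inhibition of 50% or more; inactive = inhibition below 50%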;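 also: plate controls were induced DMSO wells for no effect and uninduced yeast grown without galactose for full effect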
CHT activ conf: confirmation of human choline transporter (CHT) activators. CHT-expressing cells, membrane potential dye fluorescence (FDSS); % of choline EC20–EC90 response window; HEK293 expressing CHT LV-AA mutant; choline added at its EC20. shares compounds with CHT allo act. hit rate 91% among 2,500. activation, % at 10 µM. AID 504833;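 active = primary screen active, with duplicate mean activation above negative control mean plus 3 SD, cut at about 11% in these data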
HEK293 MP dye: activity in parental HEK293 cells lacking CHT; shares compounds with CHT allo act; membrane potential dye fluorescence (FDSS); measured after EC20 choline addition; ratio readout change at 10 µM, hits read low; hit rate 62% among 2,500; AID 623908;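 active = duplicate-averaged ratio beyond 3 SD from buffer wells, up or down, though filed actives are nearly all decreases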
* = called active by the depositor; i = inactive; x = no result given.

SMILES | CHT allo act | NALP1 inh | A1 inh | Mot1-301 SUMO | CHT inh | NALP3 yeast inh | CHT activ conf | HEK293 MP dye
Cc1cc(NC(=O)C(C)Oc2ccccc2)no1 (configuration not stated) | i | 8.3 | -0.5 | -3.7 | i | 3.1 | x | x
CCc1cccc(C)c1NC(=O)CN(C)Cc1ccccc1F | i | 35.8 | -0.1 | x | i | 6.4 | 12.8* | i
COc1ccc(C(C)=O)cc1CSc1nnc2c(Cl)cc(Cl)cn12 | 9.57* | 26.6 | 1.7 | -12.0 | i | 8.3 | 84.5* | -88.8*
COc1ccc(NC(=O)NNC(=O)c2ccc3ccccc3c2O)c(OC)c1 | i | 10.3 | 1.3 | -0.8 | i | 3.6 | x | x
CCC(C)(C)NC(=O)C(c1ccccc1)N(Cc1cccs1)C(=O)Cn1nnc2ccccc21 (configuration not stated) | i | x | -0.3 | -3.7 | i | 6.1 | 19.0* | i
COc1ccc(/C=C2\SC(=S)N(CC(=O)NC3C=CS(=O)(=O)C3)C2=O)cc1 (configuration not stated) | i | 7.1 | -1.1 | 0.8 | i | 10.6 | x | x
Nc1ccc(C(=O)NCCCSc2ccccc2)cc1[N+](=O)[O-] | i | -3.0 | 0.6 | -10.3 | i | 27.1 | x | x
CCSc1nnc(NC(=O)c2cnccn2)s1 | i | -1.9 | 0.0 | -8.2 | i | 20.6 | x | x
COc1ccc(Nc2c3ccccc3nc3ccccc23)cc1 | i | x | 0.1 | -8.4 | i | 6.8 | x | x
Cc1cc2ccccn2c1C(=O)c1ccc(F)cc1 | i | 10.7 | 0.2 | -8.5 | i | 47.7 | x | x
COc1ccc(C(CCNCc2ccc(OC)c(OC)c2)c2ccc(F)cc2)cc1 (configuration not stated) | 7.38* | 17.5 | -0.2 | -31.3 | i | 33.9 | 28.0* | i
CCN(Cc1ccccc1)CC(O)COC(c1ccc(OC)cc1)c1ccc(OC)cc1 (configuration not stated) | i | 2.2 | 0.9 | 66.0 | i | 7.1 | 15.3* | i
Cc1sc2nc(CN3CCCC3)nc(N3CCN(C(=O)c4ccco4)CC3)c2c1C | 7.27* | 12.8 | -0.1 | 194.7 | i | 6.7 | 46.0* | -38.8*
O=C1C(=O)N2C(=C1C(=O)N1CCCCCC1)c1ccccc1CC21CCCC1 | i | x | 1.2 | -16.7 | i | 10.7 | x | x
COc1ccc2c(c1OC)C(=O)N1C2SC[C@H]1C(=O)NC1CC1 (some centres not stated) | i | 13.3 | 0.2 | 5.8 | i | -4.3 | x | x
COC(=O)CCCC1=CC2=C(c3ccccc3)C(=O)C(C)(OC(=O)C3CCCC3)C(=O)C2=CN1C1CC1 (configuration not stated) | 10.3* | x | 0.9 | 5.2 | i | -2.0 | 0.0 | i
CC(C)(C)n1nc2c(c1NC(=O)c1cccc(Cl)c1)CS(=O)(=O)C2 | i | -15.7 | 0.5 | -7.5 | i | 1.9 | x | x
Cc1nc(NCCCn2ccnc2)c2ccccc2n1 | i | -0.3 | 0.2 | 26.2 | i | 10.8 | 45.7* | -64.5*
Cc1cc(OCC(=O)Nc2ccc(CN3CCOCC3)cc2)c2c(C)cc(=O)oc2c1 | i | -1.5 | -0.2 | -4.3 | i | 19.2 | x | x
CCC(N=c1cc(-c2ccc(OC)cc2)oc2ccc(C)cc12)C(=O)O (configuration not stated) | i | 24.5 | -0.9 | 10.9 | i | 38.9 | 32.0* | -26.7*
CC(C)CCNC(=O)/C=C/c1ccc(Br)cc1 | i | 28.1 | -0.7 | 11.0 | i | 40.9 | 25.0* | i
CSc1ccccc1OCc1cc(C(=O)N[C@H]2CCCCNC2=O)no1 | i | 8.8 | -5.7 | 13.6 | i | 8.7 | x | x
Cc1cc(N2CCOCC2)nc2ccc(NC(=S)NCCN(C)C)cc12 | i | -4.3 | 0.2 | 185.7 | i | -5.4 | 45.2* | -33.5*
Cc1ccc(CNC(=O)CNS(=O)(=O)c2ccc3c(c2)C(C)(C)C(=O)N3C)cc1 | i | 13.3 | -0.8 | -5.7 | i | 3.8 | x | x
CC1CCN(CCCNC(=O)c2ccc3c(Cl)c4c(nc3c2)CCCC4)CC1 | i | x | 1.0 | x | i | 14.7 | x | x
SMILES | CHT allo act | NALP1 inh | A1 inh | Mot1-301 SUMO | CHT inh | NALP3 yeast inh | CHT activ conf | HEK293 MP dye
CCC1CCCCN1C(=O)COC(=O)c1cc(=O)[nH]c2ccccc12 (configuration not stated) | x | x | 1.0 | -11.6 | x | -9.5 | x | x
CC(=O)c1ccc2c(c1)N(CCCN1CCC(CCO)CC1)c1ccccc1S2 | 9.08* | x | 0.5 | 14.5 | i | 11.7 | 46.3* | -48.8*
O=S(=O)(c1cccs1)N1CCN(c2ccccn2)CC1 | i | 5.1 | -0.1 | -1.3 | i | 5.9 | x | x
COc1cc(/C=C/C(=O)NC(C)CCc2ccccc2)cc(OC)c1OC (configuration not stated) | i | 16.0 | 0.7 | 9.5 | i | 3.1 | 0.0 | i
Cn1cc(/C=N/NC(=O)c2cc3cc(Br)ccc3o2)c2ccccc21 | i | x | -0.1 | 7.2 | i | 10.3 | x | x
O=C(COC(=O)CNS(=O)(=O)c1cc(C(F)(F)F)ccc1Cl)NC1CC1 | x | x | 0.9 | 131.0 | x | 2.6 | x | x
COc1ccc2c(c1)c1ncn(CCN3CCCC3)c(=O)c1n2C | 6.49* | 9.0 | 0.7 | 2.4 | i | -0.5 | 44.7* | -23.8*
CN1CCN(c2ccccc2NC(=O)c2ccc(N3CCCC3)c([N+](=O)[O-])c2)CC1 | i | 22.7 | -0.2 | -19.2 | i | 29.0 | 17.7* | -44.2*
Cc1cc(C)cc(-n2c(C)c3c(C)nnc(C)c3c2C)c1 | i | 34.1 | -0.4 | -11.5 | i | 9.8 | 43.0* | -27.6*
CCN1CCN(c2cc(C)c3cc(NC(=S)NCc4cccs4)ccc3n2)CC1 | i | -13.0 | 0.2 | -0.1 | i | 13.7 | 21.3* | -40.8*
C=CCn1c(C)nnc1SCC(=O)Nc1nccs1 | i | -9.9 | 1.2 | -3.5 | i | 5.7 | x | x
O=S(=O)(c1ccc(C2=CSC3=NCCN23)cc1)N1CCOCC1 | 6.32* | -19.4 | 0.4 | -8.1 | i | 1.8 | 36.3* | -40.3*
COc1ccc(C(=O)CN2CCN(c3cc(C)nc4ccccc34)CC2)cc1 | 8.46* | -5.1 | -0.4 | -7.7 | i | 12.6 | 63.8* | -77.5*
Cc1ccc(-n2cccn2)c(CN2CCCC(CNC(=O)c3ccc(F)cc3)C2)c1 (configuration not stated) | i | 5.0 | 0.6 | 9.7 | i | 11.2 | 39.0* | i
COc1ccc2c(c1)c1ncn(CCN3CCCCC3)c(=O)c1n2C | i | -3.9 | 1.9 | -5.3 | i | 19.2 | x | x
CCCS(=O)(=O)N1CCCC(C(=O)Nc2ccc3c(c2)CCC3)C1 (configuration not stated) | i | 18.5 | 0.0 | -10.8 | i | 2.3 | x | x
